Data: PubChem BioAssay AID485364 (National Center for Advancing Translational Sciences (NCATS), 2010)
In all, about 360,000 compounds went through this assay and about 11,000 (3.1%) were called active. Another 4% or so got no clear call; they are omitted. Shown is part of a subset that was picked to be rich in actives. Values without a mark were called inactive. The call rests on the fitted dose curve; in most records, active means well fitted inhibition curve with a large enough effect; inconclusive means small, poorly fitted or top-dose-only effect; inactive means no such curve, though single readings can be large or run the other way.

molecular target: Schistosoma mansoni thioredoxin glutathione reductase (TGR) (UniProt Q962Y6); test: qHTS Assay for the Inhibitors of Schistosoma Mansoni Peroxiredoxins; details: purified TGR, DTNB reduction, TNB absorbance 405 nm; series mostly up to 114 µM; activity change, negative = inhibition: at the top concentration; further: nearly all actives have a fitted effect of over 60% in size
Summary of the method: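 First, TGR (20 nM dispensed) and NADPH were mixed with compound. Second, a 15 min room-temperature incubation followed. Third, further NADPH and then DTNB were added to start the reaction. Finally, TNB absorbance was monitored kinetically.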
On the % scale 0 is the no-effect control and ±100 the full control effect; potency means the concentration at half of the fitted maximal effect.

Structure (SMILES) | activity change, negative = inhibition | Potency
CCOC(=O)N1CCN(C(c2cccnc2)c2ccc3cccnc3c2O)CC1 (stereo unspecified) |  | 0.316 µM (active)
O=C(CN1CCN(S(=O)(=O)c2cc(Cl)ccc2Cl)CC1)c1ccc(O)c(O)c1 |  | 17.8 µM (active)
COc1cc(NS(=O)(=O)c2ccc(NC(=S)NC(=O)c3ccccc3)cc2)nc(OC)n1 |  | 20 µM (active)
COc1ccc(C(=O)Nc2ccc(F)cc2F)cc1 | 6.18% | 
Cc1cccc(N2CCN(C(=O)CCSCc3ccccc3F)CC2)c1C | 11.4% | 
COc1cc(Cn2c(N)c(C(=O)NCc3ccco3)c3nc4ccccc4nc32)cc(OC)c1OC |  | 7.08 µM (active)
Cc1ccccc1-c1nc2scc(CCNC(=O)C(=O)Nc3ccc(F)cc3F)n2n1 | 0.0736% | 
CC(=O)Nc1ccc(NC(=O)C2CCCN(S(=O)(=O)c3ccc4c(c3)CCCC(=O)N4)C2)cc1 (stereo unspecified) | 10.8% | 
CC(C)C(NC(=O)c1ccc(Cl)cc1)C(=O)O (stereo unspecified) | -11.7% | 
CCOC(=O)c1c(NC(=O)c2cc(-c3ccc(Cl)cc3)on2)sc2c1CCCC2 | -7.21% | 
Oc1ccc(CNc2ccccc2O)cc1 |  | 20 µM (active)
Cc1cccc(C(=O)Nc2ccc(-c3nc4ncccc4o3)cc2C)c1 | 14.9% | 
COc1cc(/C=C2/C(=O)NN(c3ccc(F)cc3)C2=O)cc([N+](=O)[O-])c1O | -12.7% | 
O=C(NCCCO)C(=O)Nc1c2c(nn1-c1ccc(F)cc1)CSC2 | -26.7% | 
c1ccc(-c2nccc(-c3ccc(-n4cnc5ccccc54)cc3)n2)nc1 | 3.5% | 
O=C(Nc1nc2ccc(F)cc2s1)c1nc(SCc2ccccc2F)ncc1Cl | -1.23% | 
Cc1ccc(NC(=O)CN2C(=O)CC(C)Sc3ccccc32)c(C)c1 (stereo unspecified) | -3.82% | 
COc1ccc2c(c1)Cc1sc(NC(=O)c3ccccc3Br)nc1-2 | -24.5% | 
Cn1cnc([N+](=O)[O-])c1Sc1ccccc1 |  | 50.1 µM (active)
CCNCCC(=O)N1c2ccccc2Sc2ccc(NC(=O)OCC)cc21 | -0.642% | 
O=C(Nc1ccccc1)c1nnsc1S(=O)(=O)c1ccc(Cl)cc1 |  | 0.316 µM (active)
Cc1ccccc1CSc1nc2c([nH]c3ccccc32)c(=O)n1C | 7.19% | 
CCOc1ccc(C(=O)CCN2CCOCC2)cc1 |  | 2.82 µM (active)
O=C(NC1CC(=O)N(c2ccccc2)C1)c1ccco1 (stereo unspecified) | 8.46% | 
C#CC(CCN1CCCCC1)(OC)c1ccccc1 (stereo unspecified) | 9.25% | 
COc1ccc(C(c2nnnn2Cc2cccs2)N2CCN(c3ccccc3)CC2)cc1OC (stereo unspecified) |  | 44.7 µM (active)

Structure (SMILES) | activity change, negative = inhibition | Potency
CCOc1ccc(CNC(=O)Cn2cc3c(n2)-c2c(oc(C(=O)N4CCCC4)c2C)CC3)cc1 | -0.78% | 
O=C(CCn1ccc2cc(S(=O)(=O)N3CCCC3)ccc21)NCc1cccc(Cl)c1 | -5.15% | 
Cc1ccc(-n2nnnc2CNC(=O)c2ccccc2C)cc1C | 13% | 
CCOC(=O)c1cnc(COc2ccccc2Cl)[nH]c1=O | 9.04% | 
Cc1ccc(/C=C/C(=O)Nc2cc(S(=O)(=O)N3CCCCCC3)ccc2OCC(F)(F)F)o1 | -10.1% | 
COc1cc(NC(=O)c2cc3ccc4cccnc4c3[nH]2)cc(OC)c1OC | 12.9% | 
CC1=C(c2ccc(F)cc2)S(=O)(=O)N=C1N1CCC(C(=O)NCCc2ccccc2C)CC1 | -1.75% | 
Cc1ccc(COC(=O)CN2C(=O)NC3(CCCC3)C2=O)cc1 | -26.1% | 
Cc1nc2nc(SCC(=O)N(Cc3ccccc3)C(C)C)nn2c(C)c1Cc1ccccc1Cl | -0.675% | 
COc1cc(OC)c(OC)cc1/C=C/c1nc2cc3ccccc3cc2c(=O)n1-c1ccc(F)c(Cl)c1 | 2.39% | 
CC(=O)c1ccc(NC(=O)N[C@@H](Cc2ccccc2)C(=O)O)cc1 | 2.42% | 
CCOc1ccc(C(C)NC(=O)CN2C(=O)NC3(CCCCC3)C2=O)cc1OCC (stereo unspecified) | 1.76% | 
CCCCN(C)CCCNC(=O)CN1N=C(c2ccc(OC)cc2)CCC1=O | 2.84% | 
Cc1ccc(S(=O)(=O)N2CCC(C(=O)Nc3cc(C)ccc3C)CC2)cc1 | 21.4% | 
O=C(c1ccc(C(F)(F)F)cc1)N1CCC(c2nc(-c3ccc(S(=O)(=O)N4CCCC4)cc3)no2)CC1 | -0.916% | 
Cc1nn(Cc2ccc(F)cc2)c(C)c1NC(=O)c1cc(CC(C)C)on1 | 0.928% | 
O=C(Nc1ccc(Oc2ccccc2)cc1)C1CCN(S(=O)(=O)c2ccc(Cl)cc2)CC1 | -7.31% | 
CCOC(=O)Nc1ccc2c(c1)N(C(=O)CCN1CCN(CCO)CC1)c1ccccc1CC2 | -11.7% | 
O=S(=O)(NCC1OCCc2ccccc21)c1ccccc1 (stereo unspecified) | 34.3% | 
COc1cccc(C(=O)NC2(C(F)(F)F)C(=O)Nc3c2c(=O)[nH]c(=O)n3-c2ccc(C)cc2)c1 (stereo unspecified) | 6.41% | 
CCOc1ccc(C(C)=O)cc1COC(=O)CN1C(=O)NC2(CCCC2)C1=O |  | 10 µM (active)
COc1ccc(NC(=O)/C(Cl)=C(/Cl)S(=O)Cc2ccc(C)cc2)cn1 (stereo unspecified) | 0% | 
CNc1ccc(NC(C)=O)cc1[N+](=O)[O-] | 4.44% | 
COc1cc2nc(SCc3ccc(F)cc3)n3nc(CCn4c(C)nc5ccccc54)nc3c2cc1OC | 4.89% | 
O=C1CC(c2nnc(Cc3ccc(Cl)cc3)o2)CN1c1ccccc1 (stereo unspecified) | 3.72% | 
